Reference: PubChem BioAssay AID720504 (National Center for Advancing Translational Sciences (NCATS), 2013)
About 10,000 (2.8%) of roughly 360,000 compounds were called active. Inconclusive results (about 4%) are left out. Many of the other results were omitted from the sample, so actives are more common in it than they were. Unmarked numbers belong to inactive results. The call rests on the fitted dose curve; in most records, active means well fitted inhibition curve with a large enough effect; inconclusive means small, poorly fitted or top-dose-only effect; inactive means flat fitted curve, though single readings scatter.

The compounds below were run against Serine/threonine-protein kinase PLK1 (Homo sapiens) (UniProt P53350) (assay: qHTS for Inhibitors of PLK1-PDB (polo-like kinase 1 - polo-box domain): Primary Screen). Settings: Plk1 PBD binding of FITC phosphopeptide, fluorescence polarization.
Further: nearly all actives have a fitted effect of over 65% in size.
On the % scale 0 is the no-effect control and ±100 the full control effect; potency means the concentration at half of the fitted maximal effect.
Wherever max response, negative = inhibition is given: series mostly up to about 57 µM.

Chain of Serine/threonine-protein kinase PLK1 (Homo sapiens) (P53350 whole entry, looked up, the tested form may be a part): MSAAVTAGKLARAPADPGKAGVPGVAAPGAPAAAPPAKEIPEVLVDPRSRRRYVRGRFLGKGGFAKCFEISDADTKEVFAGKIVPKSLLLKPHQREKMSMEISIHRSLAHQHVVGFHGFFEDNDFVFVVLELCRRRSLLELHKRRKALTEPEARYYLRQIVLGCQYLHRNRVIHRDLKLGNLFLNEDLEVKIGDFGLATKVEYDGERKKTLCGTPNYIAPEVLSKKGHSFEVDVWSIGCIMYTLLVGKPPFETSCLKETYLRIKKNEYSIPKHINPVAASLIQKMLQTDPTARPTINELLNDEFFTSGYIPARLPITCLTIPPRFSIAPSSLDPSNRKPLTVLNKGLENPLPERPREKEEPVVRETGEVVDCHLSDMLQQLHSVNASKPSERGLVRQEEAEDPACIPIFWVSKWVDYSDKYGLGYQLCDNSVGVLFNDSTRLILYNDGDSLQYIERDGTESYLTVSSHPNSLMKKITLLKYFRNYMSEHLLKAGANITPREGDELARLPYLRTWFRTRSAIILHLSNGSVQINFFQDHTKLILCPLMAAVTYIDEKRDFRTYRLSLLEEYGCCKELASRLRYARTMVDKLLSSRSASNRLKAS

Row | SMILES | max response, negative = inhibition | Potency
1 | COC(=O)c1nc(NC(=O)c2ccc(F)cc2)n[nH]1 | – | 15 µM (active)
2 | Cn1c(Cn2nnc3ccccc32)nnc1SCC(=O)c1ccccc1F | -9.05% | –
3 | CCCOc1ccc(F)cc1-c1cc(C(=O)NCc2ccc(F)cc2)[nH]n1 | -11.9% | –
4 | COC(=O)c1ccc(NC(=S)NN2CCOCC2)cc1 | -1.75% | –
5 | CCOC(=O)Cc1csc(NC(=O)CSc2ccc(Br)cc2)n1 | -1.13% | –
6 | CC(=O)Nc1ccc(C=Cc2ccc([N+](=O)[O-])cc2)cc1 | -17.4% | –
7 | COc1ccc(C2CC(c3ccc([N+](=O)[O-])cc3)=NN2C(C)=O)cc1 (stereo not drawn) | -7.83% | –
8 | O=C(NCc1cccnc1)c1cc(C2CCCCN2C(=O)CCc2ccccc2)on1 (stereo not drawn) | -11.3% | –
9 | CC(=O)Nc1ccc(CNc2nc(NCCN(C)C)nc3cc(-c4ccccc4)sc23)cc1 | 0.652% | –
10 | COc1ccccc1NC(=O)C(CC(=O)O)Cc1cc(C)cc(C)c1 (stereo not drawn) | -4.75% | –
11 | Cn1ncc([N+](=O)[O-])c1C(=O)Nc1cc(Cl)ccc1Cl | -6.39% | –
12 | O=C(CN1CCN(c2ccccn2)CC1)Nc1ccc(Br)cc1 | -15.1% | –
13 | Cc1csc(NC(=O)C2=COCCO2)n1 | -3.95% | –
14 | Cn1c(NCc2cccnc2)nc2cc(-c3ccc(F)cc3)sc2c1=O | -3.07% | –
15 | O=C(OCC(=O)N1CCCCCC1)c1cccc(Cl)c1Cl | -1.69% | –
16 | CC(C)[C@H](NC(=O)c1ccccc1F)C(=O)Nc1cccc(S(=O)(=O)N2CCOCC2)c1 | 2.03% | –
17 | CCCNC(=O)c1cc(C2CCCN(C(=O)c3ccc4c(c3)CCO4)C2)on1 (stereo not drawn) | -6.48% | –
18 | NS(=O)(=O)c1ccc(NC(=O)/C=C/c2ccccc2Cl)cc1 | 2.86% | –
19 | COC(=O)c1nc(NC(=O)c2ccc(C(C)(C)C)cc2)n[nH]1 | – | 3.77 µM (active)
20 | COc1ccc(N2C(=O)CC(SC(C)C)C2=O)cc1 (stereo not drawn) | -4.56% | –
21 | O=C(O)c1ccccc1/C=N/Nc1ccc(S(=O)(=O)Nc2ccc(Cl)cc2)cc1[N+](=O)[O-] | -22.4% | –

Row | SMILES | max response, negative = inhibition | Potency
22 | CC(=O)Nc1cc(-c2ccc(N3CCN(C)CC3)cc2)cn2c(-c3cccc(C(=O)N(C)C)c3)cnc12 | -2.75% | –
23 | CCCC(=O)N1CCC1(C)C(=O)Nc1ccc(-n2cncn2)cc1 (stereo not drawn) | -11.3% | –
24 | CCN(C(=O)CN1CCN(Cc2ccccc2)CC1)c1c(N)n(Cc2ccccc2)c(=O)[nH]c1=O | – | 23.8 µM (active)
25 | CCc1nc2ccc(C(=O)NCc3ccc(OC)cc3)cn2c1N(CC)Cc1cccc(Br)c1 | -13.2% | –
26 | CC(C)c1ccc(NC(=S)NC2CC3C=CC2C3)cc1 (stereo not drawn) | -23.1% | –
27 | COc1ccc(NC(=O)C2=NNC(=O)CC2)cc1S(=O)(=O)N1CCCCC1 | – | 16.8 µM (active)
28 | COc1ccc2c(c1)C(=C(C#N)C#N)C(=O)N2CCc1ccccc1 | – | 2.67 µM (active)
29 | CCCNC(=O)c1cc(C2CCCCN2C(=O)OC)on1 (stereo not drawn) | -6.79% | –
30 | COc1cccc(CN2CCC(C(=O)NC(c3ccc4c(c3)OCO4)c3ccccn3)CC2)c1 (stereo not drawn) | 1.25% | –
31 | COc1ccc(Nc2cc(=O)oc3ccccc23)cc1 | -6.94% | –
32 | COC(=O)c1cccc(-n2[nH]nnc2=S)c1 | – | 23.8 µM (active)
33 | C[C@H](CO)N1C[C@H](C)[C@@H](CN(C)C(=O)Nc2ccc3c(c2)OCO3)Oc2c(cccc2N(C)C)C1=O | -11.3% | –
34 | COCCCNC(=O)c1ccc(CNS(=O)(=O)c2ccc(NC(C)=O)cc2)cc1 | – | 26.7 µM (active)
35 | CC(C)=C1SC(N2CCN(c3cccc(C)c3)CC2)=NC1=O | -13.5% | –
36 | CC1(C)CN(Cc2cccnc2)C(=O)[C@H]1CC(=O)Nc1ccc(Br)cc1 | 2.66% | –
37 | Brc1ccc2nc(-c3ccccc3)c(Cc3ccccc3)n2c1 | -6.3% | –
38 | CN(C)c1cccc(NC(=O)c2ccc(-c3ccc(F)c(F)c3)c3ccoc23)c1 | -11% | –
39 | CCOC(=O)C1(CCOc2ccccc2)CCN(Cc2cc(OC)cc(OC)c2)CC1 | -2.45% | –
40 | COc1cccc(/C=C(/CC(=O)Nc2ccc(N3CCOCC3)cc2)c2nc3ccccc3s2)c1 | 8.02% | –
41 | COC(=O)[C@]12CCCCC=C1N(Cc1ccc3c(c1)OCO3)C(=O)[C@H](CC(=O)NCc1cccs1)C2 | -8.01% | –
42 | CCOC(=O)[C@]12CCC=C1N(Cc1ccccc1)C(=O)[C@H](CC(=O)N1CCCC1)C2 | -1.56% | –

Row | SMILES | max response, negative = inhibition | Potency
43 | CCCn1c(SCC(=O)Nc2c(C)cccc2C)nnc1C(C)C | -7.66% | –
44 | CCc1nc2c(OCc3ccc(F)c(F)c3)cccn2c1N(C)C(=O)c1ccco1 | 1.07% | –
45 | COCC(C)NC(=O)c1ccc(Cl)c(Cl)c1 (stereo not drawn) | -9.11% | –
46 | C=C1C(=O)OC2C1CCC(C)=CCCC1(C)OC21 (stereo not drawn) | -24.4% | –
47 | Cc1ccc(S(=O)(=O)N2C[C@@H](C)[C@]3(C2)[C@H](O)[C@H](OC(=O)NCc2ccccc2)C[C@H]2C(=O)N(c4ccccc4)C(=O)[C@H]23)cc1 | -4.82% | –
48 | Nc1ccc(S(=O)(=O)Nc2nccc(/C=C/c3ccc(Br)s3)n2)cc1 | – | 9.47 µM (active)
49 | S=C(c1ccc(-c2ccccc2)o1)N1CCCCC1 | – | 9.47 µM (active)
50 | CC(C)c1ccc2c(c1)c(SC(C)(C)C)c(CC(C)(C)C(=O)O)n2Cc1ccc(Cl)cc1 | – | 16.8 µM (active)
51 | CCN1C(=O)[C@H]2[C@@H](c3ccc(C(F)(F)F)cc3)N[C@]3(CCCN(Cc4ccc(Br)cc4)C3=O)[C@H]2C1=O | -8.24% | –
52 | CS(=O)(=O)C1=NN2C(=N)/C(=C\c3ccc(OCCOc4ccccc4)cc3)C(=O)N=C2S1 | – | 26.7 µM (active)
53 | N#Cc1ccc(-c2nc3c(Cl)cc(C(F)(F)F)cn3c2Cc2ccccc2C(F)(F)F)cc1 | 1.56% | –
54 | CCOc1cc(C=NNC(=O)CCCC(=O)NN=Cc2ccc(O)c(OCC)c2)ccc1O | -0.399% | –
55 | CCc1cc(=O)oc2c(C)c(OCC(=O)NCCN3CCOCC3)ccc12 | – | 21.2 µM (active)
56 | CC(OC(=O)c1cccnc1Cl)C(=O)NC1CCCCC1 (stereo not drawn) | 1.67% | –
57 | CCCC/C=C/c1cccc2nncn12 | 0.37% | –
58 | C#CCOc1ccccc1/C=C1/C(=O)ON=C1C | – | 2.38 µM (active)
59 | O=C(/C=C/c1ccccc1Cl)Nc1ccc(S(=O)(=O)Nc2ncccn2)cc1 | -7.83% | –
60 | Cc1no[n+]([O-])c1COc1ccccc1/C=C1\NC(=S)NC1=O | -11.5% | –
61 | N#Cc1c(C(F)(F)F)cc(-c2ccc(Cl)cc2)nc1SCC(=O)O | -8.73% | –
62 | O=C(c1ccc[nH]c1=S)N1CCN(S(=O)(=O)c2ccc(Br)cc2Cl)CC1 | – | 26.7 µM (active)
63 | CCOCCC(=O)Nc1ccc2c(c1)c(=O)n(C)n2-c1ccc2ccccc2c1 | -3.07% | –

Row | SMILES | max response, negative = inhibition | Potency
64 | Cc1nc2c(OCc3cccc(Cl)c3)cccn2c1N(C)CC1CC1 | -10.4% | –
65 | O=C1CCNCCN1[C@H](CO)Cc1ccccc1 | -3.76% | –
66 | COc1ccc([C@H]2CC(=O)C=C(c3ccc(CO)cc3)C2)cc1 | – | 23.8 µM (active)
67 | COc1ccc(-c2cn(-c3ccc(OC)cc3)c(=S)[nH]2)cc1 | – | 21.2 µM (active)
68 | CCOc1ccc(OCC)c(NC(=O)CCS(=O)(=O)c2ccc(C)cc2)c1 | -5.07% | –
69 | COc1ccc(NC(=O)C(c2ccncc2)n2c(=O)c(-c3cc4ccccc4[nH]3)nc3ccccc32)cc1 (stereo not drawn) | 12.4% | –
70 | CCc1nc2c(OCCOc3ccccc3)cccn2c1N(C)C(=O)c1ccccc1F | -11.2% | –
71 | Cc1ccc(C(=O)NC(=S)Nc2ccc(N3CCOCC3)cc2)cc1 | -12.8% | –
72 | O=C(Nc1ccc(N2CCOCC2)cc1)c1ccc2c(c1)OCO2 | – | 26.7 µM (active)
73 | Cc1c(C#N)c(NC(=O)c2ccccc2)n(Cc2ccccc2)c1C | -4.49% | –
74 | COc1ccc(Cn2c(=O)oc3ccccc32)cc1 | -4.16% | –
75 | NC(Cc1ccccc1)c1csc(Nc2cc(Oc3ccccc3)ncn2)n1 (stereo not drawn) | -8.4% | –
76 | CCOC(=O)N1CCN(C(c2ccnc3ccccc23)c2nnnn2-c2c(C)cccc2C)CC1 (stereo not drawn) | 6.16% | –
77 | O=C(NCCCCCCCCCNC(=O)C(F)(F)F)C(F)(F)F | -1.31% | –
78 | Cc1sc2ncnc(SCC(=O)NC3CCS(=O)(=O)C3)c2c1C (stereo not drawn) | -10.2% | –
79 | COc1ccc(S(=O)(=O)N2CCCCC2c2cc(C(=O)NCc3ccc(F)cc3)no2)cc1 (stereo not drawn) | 4.51% | –
80 | CCCOc1ccc(F)cc1-c1cc(C(=O)Nc2ccc(F)cc2)[nH]n1 | 6.37% | –
81 | Cn1c(=O)c([N+](=O)[O-])c(Oc2ccccc2)c2ccccc21 | – | 23.8 µM (active)
82 | O=C(O)COc1nsnc1N1CCOCC1 | -5.74% | –
83 | Cc1ccccc1C(=O)Nc1ccccc1NC(=O)c1ccccc1C | -16.3% | –
